Experimental data taken from PubChem BioAssay AID1508600 (Functional Genomics Laboratory (NCATS/FGL), 2020).
In all, about 53,000 sequences went through this assay and about 3,700 (7%) were called active. This excerpt belongs to a sample that is enriched for actives. Values without a mark were called inactive.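 Rule for the calls: active = gene knockdowns whose robust z-score for IL-1 alpha signal is at least 2 or at most -2, so actives lie on both sides; inactive = the rest.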

Test: Components of the Cytosolic LPS Sensing Pathway: Gene Identification via Genome-wide siRNA Screen;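 note: robust z of the log signal after scaling to non-targeting control siRNA wells of the plate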
Details: RAW264.7 macrophages, IL-1a HTRF, actives lie on both sides, screened at 100 nM (by protocol), cells primed 5 h with Pam3CSK4 first
Outline: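 Mouse macrophage line RAW264.7 is transfected with siRNA (100 nM final), grown 48h, primed with TLR ligand Pam3CSK4 5 h and given intracellular LipidA 24 h. IL-1a in supernatant is read by HTRF and viability by luminescence.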

Sequence	z-score
GGAAUCCUUGGACCUGAGGTT against Tnni3	-2.11 (active)
GGACAACACUGUCAAUCAUTT against Olfr922	-2.39 (active)
CCCACAUAAAUAAGUUGGUTT against Olfr996	-1.02
GGUUUCUUCAUCUUGUAUUTT against Gjd4	0.184
GCAGGAUUGAAACAUGUAUTT against Tcl1b3	-0.298
GGCUACUGGAGCAAGUUUATT against Apoc3	2.48 (active)
GGGUAAUGGGCCAGUAUCATT against Fam229b	-2.92 (active)
GCUGAAGGGUCUCGUAUUGTT against Hes2	0.262
GGGAGGUUACUAUGGAGACTT against Mia	1.68
CGGCUUCUCUCUUUACACATT against Fosb	2.51 (active)
GGUUUCUUUCUCUGAGUUUTT against Man2a1	1.62
CCCAUUUGAAAUUAGGGUATT against Mief1	0.607
GGUUGCUAUGAUUUUUGUUTT against Itsn1	0.52
GGAAAGAAAAAUCAGAGAATT against Adprhl1	-0.866
GGUUCAAAACUACACACACTT against Sp9	0.512
GGACUAUGGUGGGAACUAGTT against Tas2r119	-0.564
CCUGUAGGAGUGACUUCCUTT against Crbn	0.223
CCACCAUCGGUUGUUAGUUTT against Actg1	1.81
CCAUGUCAACGACCAUCAUTT against Glis2	0.189
GCAUGUUCGCACGUGUCAATT against 5330439B14Rik	-1.05
GCUUGAUCAACAAGUGGAGTT against Nup62	-2.13 (active)
GCAAAGGCCAAAUAUGAGGTT against Dbil5	-2.71 (active)
GCAUUCAGAAAGUGUAUAATT against Tspan3	-0.0953

Sequence	z-score
GGAGAAUGAGAUCAACCUGTT against Pah	0.618
CGGGAAUCCUAUCUAUCAATT against Smox	0.762
GCCAUGCAUCUGGAUUUACTT against Nat1	1.19
GGCACAGACCUCACAGUUATT against Olfr64	0.534
GGAAGUGGAAUAUGUCACCTT against Cd300lf	-0.206
GGAAAAAGCUCAAAGGCGATT against Gap43	-0.216
GCUCUAUGGAUCCUUGGAGTT against Zfp574	0.772
GGAUGUUAACAUUGAGCAATT against Asb11	-0.0828
CCGACUUCGUACAAUGACCTT against Slc1a6	1.45
GGUGUUUGUGAAGGAGCAGTT against Fam117a	2.98 (active)
GGAGACAGCAUUCAUUUAUTT against Wnt16	0.94
GGGAUAAAAACCAUGGUUUTT against Pramel27	0.113
GGGACCUUUCCUGACCUAUTT against Ppdpf	-0.362
GGUGAUCGUGGUGUGGAACTT against Extl2	0.941
GGACACCAACAUAUUGUUCTT against Slc13a2	-0.128
GCAGAGUGCUCGUAGAGUGTT against Heatr5a	0.96
CCGAUAAAAGAUGACCUCATT against D17H6S56E-5	-0.241
GGAAUUUGUCAGGUUCCAATT against Grik4	0.859
CCUGAUGUUAUUCCUUUUATT against Klhl20	-0.524
GGUGUACCAGAAUGAGAAGTT against Akr1b3	0.611
GCCCGACCUGUUGAGAAGATT against Znhit3	1.43
CCCACUUCCGAUCCAAAGATT against Zfp593	0.936
GGAAGUGCUGAAGGUGUACTT against Spire2	2.38 (active)

Sequence	z-score
GGUGUCAGCGAAAAGCAGUTT against Ring1	-2.2 (active)
GGUGUUGAGAUCCACAAGGTT against Tceanc2	-2.44 (active)
GGCAGCUGUAGAGGUGUUCTT against Haus7	2.36 (active)
GGAGGAACAGAAGAAACUCTT against Tma7	-0.0481
GGACAAGAUUGUAUCUGCATT against Olfr1507	-0.56
CCAGAGUCUUUGGUAAUGCTT against Krtap3-3	1.07
GGUUGAAUCCUAAGAAUGUTT against Edc3	0.39
CCCACUCCUUCUAAAAGUUTT against Cyp3a13	-0.909
GGUCUUCUGUCCAUUAGUGTT against Pigc	0.14
GGAGAUCACUAUGUUCUGATT against Ivd	1.46
GGACCUAAGCAGAAAACUGTT against Meis3	0.789
GGGUUUGACUGUACAGUACTT against Adamts4	-1.29
GGGACAGUACAGAGUGCUGTT against Hmx1	0.755
GGAGCUUAGAGGAACGAAUTT against Cyp2j9	1.4
GGGAAUUUCCUGAAAUCCUTT against Mettl8	-0.167
CCGUUAAGUAGCUGGAAGATT against Ubl4b	0.488
GGCGACAGUUGUUUUUGUGTT against Nlrp4b	-0.588
AUAAGGAUGUCCAUCUUGCTT against Olfr884	-1.17
GGUGCUUCACAGAAUGUGUTT against Olfr784	-1.8
GGUGCUGUUUAAAACACAGTT against Aurka	1.25
GGAUGCCUUGAAGAAAUUATT against Olfr1044	1.34
GGAUUCCCUGUAUGCCCAATT against Rpl36al	-0.23
GGUUCAGAUCCCUAAAAUATT against Ago4	-0.557
